Measurements published in the supplement of paper PMC11219838.
Values without a mark were called inactive.

How the values were obtained:
Details in all cases: 60 µM; 5 days; temperature: 20 °C
[1] = system: Meloidogyne hapla J2; assay: proportion of mobile M. hapla J2 relative to DMSO control (fraction of DMSO control); higher = more viable, less nematicidal, active = 0.7 or less
Procedure, shortened: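 About 25 M. hapla J2 were placed in each well of a 96-well plate in distilled water, and compound was pinned in to a final 60 µM with 0.6% v/v DMSO. The sealed plates were shaken at 200 rpm at 20 °C for 5 days, after which 2 µL of 1 M NaOH went into each well. Mobility was then scored under the microscope and divided by the mean value from DMSO-only wells on the same plate. Each plate held eight such DMSO wells, and two biological replicates were averaged.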

[2] = system: Caenorhabditis elegans dauer (daf-2(e1370)); assay: proportion of mobile C. elegans dauer larvae relative to DMSO control (fraction of DMSO control); higher = more viable, less nematicidal, active = 0.63 or less; extreme values may be limits of the assay
Procedure, shortened: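 Compound was added by pinning to 60 µM final, giving 0.6% v/v DMSO, in 96-well plates containing about 20 C. elegans dauers per well in liquid NGM. These dauers came from synchronized larvae held on MYOB plates with E. coli OP50 for 48 h at 25 °C. Plates were sealed and shaken at 200 rpm at 20 °C for 5 days. Under a dissection microscope, the proportion of mobile worms was scored relative to DMSO wells, and two biological replicates were averaged.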

[3] = system: Ditylenchus dipsaci; assay: proportion of mobile D. dipsaci (mixed stage) relative to DMSO control (fraction of DMSO control); higher = more viable, less nematicidal, active = 0.86 or less; extreme values may be limits of the assay
Procedure, shortened: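 Ditylenchus dipsaci nematodes were cultured on pea plants in Gamborg B-5 agar, then extracted into water through a filter funnel, and roughly 20 worms in distilled water were placed in each well of a 96-well plate. Compound was pinned in to a final concentration of 60 µM (0.6% v/v DMSO), and the sealed plates were shaken at 200 rpm for 5 days at 20 °C. Mobile worms were counted under the microscope after 2 µL of 1 M NaOH was added. Mobility is given relative to DMSO controls as the mean of two biological replicates.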

## Cc1cccc(-c2noc(-c3cccc(Br)c3)n2)c1
[1]
  proportion of mobile M. hapla J2: 0.87
[2]
  proportion of mobile C. elegans dauer larvae: 1
[3]
  proportion of mobile D. dipsaci: 1

## Cn1c(SCc2nc(-c3ccc(Br)cc3)no2)nnc1-c1ccco1
[1]
  proportion of mobile M. hapla J2: 0.835
[2]
  proportion of mobile C. elegans dauer larvae: 1
[3]
  proportion of mobile D. dipsaci: 1

## O=C(CSc1nnc(-c2ccc(Br)cc2)o1)NC1CCCC1
[1]
  proportion of mobile M. hapla J2: 0.944
[2]
  proportion of mobile C. elegans dauer larvae: 1
[3]
  proportion of mobile D. dipsaci: 1

## COc1ccc(-c2nnc(SCC(=O)c3ccc4ccccc4c3)o2)cc1
[1]
  proportion of mobile M. hapla J2: 1.03
[2]
  proportion of mobile C. elegans dauer larvae: 1
[3]
  proportion of mobile D. dipsaci: 1

## CCCCC(=O)Nc1ccccc1-c1nc(-c2cccnc2)no1
[1]
  proportion of mobile M. hapla J2: 1.01
[2]
  proportion of mobile C. elegans dauer larvae: 1
[3]
  proportion of mobile D. dipsaci: 1

## Cc1cc(C)cc(-c2nc(-c3ccc(Cl)cc3)no2)c1
[1]
  proportion of mobile M. hapla J2: 0.938
[2]
  proportion of mobile C. elegans dauer larvae: 1
[3]
  proportion of mobile D. dipsaci: 1

## Cc1cccc(-c2nnc(SCC(=O)Nc3ccc(Br)c(C)c3C)o2)c1
[1]
  proportion of mobile M. hapla J2: 1
[2]
  proportion of mobile C. elegans dauer larvae: 1
[3]
  proportion of mobile D. dipsaci: 1

## CCc1ccc(OCc2nc(-c3cccnc3)no2)cc1
[1]
  proportion of mobile M. hapla J2: 1.04
[2]
  proportion of mobile C. elegans dauer larvae: 0.436 (active)
[3]
  proportion of mobile D. dipsaci: 1

## Clc1ccccc1-c1noc(-c2cccnc2)n1
[1]
  proportion of mobile M. hapla J2: 0.883
[2]
  proportion of mobile C. elegans dauer larvae: 1
[3]
  proportion of mobile D. dipsaci: 1

## CCOc1ccccc1-c1nnc(SCC(=O)NC(C)CC)o1 (configuration not stated)
[1]
  proportion of mobile M. hapla J2: 0.951
[2]
  proportion of mobile C. elegans dauer larvae: 1
[3]
  proportion of mobile D. dipsaci: 1

## Clc1ccc(-c2nc(-c3ccc4c(c3)OCO4)no2)cc1
[1]
  proportion of mobile M. hapla J2: 1.03
[2]
  proportion of mobile C. elegans dauer larvae: 1
[3]
  proportion of mobile D. dipsaci: 1

## Cc1ccccc1-c1noc(CSc2nc3ccccc3[nH]2)n1
[1]
  proportion of mobile M. hapla J2: 0.918
[2]
  proportion of mobile C. elegans dauer larvae: 1
[3]
  proportion of mobile D. dipsaci: 1

## CC1CC(C)CN(C(=O)CSc2nnc(-c3ccccc3)o2)C1 (configuration not stated)
[1]
  proportion of mobile M. hapla J2: 1.02
[2]
  proportion of mobile C. elegans dauer larvae: 1
[3]
  proportion of mobile D. dipsaci: 1

## O=C(Nc1ccccc1-c1nc(-c2cccnc2)no1)c1cc2ccccc2o1
[1]
  proportion of mobile M. hapla J2: 0.919
[2]
  proportion of mobile C. elegans dauer larvae: 1
[3]
  proportion of mobile D. dipsaci: 0.9
